Reference: the supplement of paper PMC12494721
Counter-ions that a name gives are not always drawn.

Columns and labels:
Settings in all cases: incubation time: 27 h, anaerobic, 37 °C;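 for the amine columns active = adjusted P below 0.05 in both replicates with a change the same way and a mean fold change under 0.8 or over 1.25; inactive = the rest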
[1] = tested on: Clostridium sporogenes DSM 1664; assay: growth (OD595) fold change vs plate DMSO controls (fold change (ratio)); higher = more growth
Method in brief: (§1)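 The measure reported is growth, taken as fold change against the median of DMSO controls on the same plate. Anaerobic mGAM cultures in 96-well plates (27 h, 37 °C) were read at 595 nm, blank-subtracted, corrected for compound background using 20 µM compound solutions in water, and multiplied by a calibration factor of 5 to give OD. Any fold change above 1.5 became NA, and 2 biological replicates were averaged.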

Escherichia coli IAI1 [2] = assay: as above
Method in brief: as §1

[3] = tested on: Klebsiella aerogenes DSM 30053; assay: as above
Method in brief: as §1

[4] = tested on: Ruminococcus gnavus DSM 108212; assay: as above
Method in brief: as §1

[5] = tested on: Klebsiella aerogenes DSM 30053; assay: fold change of Histamine concentration vs plate DMSO controls (fold change (ratio)); higher = more amine produced, active = hit call of the paper (significant change in both replicates, either direction)
Method in brief: (§2)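 In 80 µL wells, cultures of four gut bacterial strains in mGAM started at OD 0.1 before a 1:1 dilution and grew anaerobically at 37 °C for 27 h. Compounds were added to 20 µM final, except sweeteners at 50 µM final. After extraction of whole cultures with cold acetonitrile/methanol plus 0.1% formic acid and centrifugation, amines were measured by LC–triple-quadrupole MS in dynamic MRM mode against external calibration curves, with within-batch drift correction. Values give fold change over DMSO controls on the same plate, averaged across 2 biological replicates.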

[6] = tested on: Clostridium sporogenes DSM 1664; assay: fold change of Tryptamine concentration vs plate DMSO controls (fold change (ratio)); higher = more amine produced, active = hit call of the paper (significant change in both replicates, either direction)
Method in brief: as §2

[7] = tested on: Ruminococcus gnavus DSM 108212; assay: as above
Method in brief: as §2

Escherichia coli IAI1 [8] = assay: fold change of Putrescine concentration vs plate DMSO controls (fold change (ratio)); higher = more amine produced, active = hit call of the paper (significant change in both replicates, either direction)
Method in brief: as §2

[9] = tested on: Klebsiella aerogenes DSM 30053; assay: as above
Method in brief: as §2

Escherichia coli IAI1 [10] = assay: fold change of Cadaverine concentration vs plate DMSO controls (fold change (ratio)); higher = more amine produced, active = hit call of the paper (significant change in both replicates, either direction)
Method in brief: as §2

[11] = tested on: Klebsiella aerogenes DSM 30053; assay: as above
Method in brief: as §2

[12] = tested on: Ruminococcus gnavus DSM 108212; assay: fold change of 2-Phenylethylamine concentration vs plate DMSO controls (fold change (ratio)); higher = more amine produced, active = hit call of the paper (significant change in both replicates, either direction)
Method in brief: as §2

SMILES | growth [1] | growth (Escherichia coli IAI1 [2]) | growth [3] | growth [4] | fold change of Histamine concentration [5] | fold change of Tryptamine concentration [6] | fold change of Tryptamine concentration [7] | fold change of Putrescine concentration (Escherichia coli IAI1 [8]) | fold change of Putrescine concentration [9] | fold change of Cadaverine concentration (Escherichia coli IAI1 [10]) | fold change of Cadaverine concentration [11] | fold change of 2-Phenylethylamine concentration [12]
CCOc1ccc(NC(C)=O)cc1 [Phenacetin] (20 µM) | 1.11 | 1.02 | 1.01 | 1.3 | 1.03 (inactive) | 0.966 (inactive) | 0.999 (inactive) | 1.07 (inactive) | 1.02 (inactive) | 0.997 (inactive) | 1.01 (inactive) | 0.992 (inactive)
CCCCc1nc(Cl)c(CO)n1Cc1ccc(-c2ccccc2-c2nnn[nH]2)cc1 [Losartan] (20 µM) | 1.01 | 0.991 | 1.01 | 0.99 | 1.07 (inactive) | 0.975 (inactive) | 1.05 (inactive) | 1.01 (inactive) | 1.04 (inactive) | 0.99 (inactive) | 1 (inactive) | 1.06 (inactive)
CC(CN(C)C)CN1c2ccccc2Sc2ccccc21 (stereo not given) [Trimeprazine tartrate] (20 µM) | 1.23 | 1.01 | 1.07 | 0.937 | 0.989 (inactive) | 1.08 (inactive) | 0.804 (inactive) | 0.885 (inactive) | 1 (inactive) | 1.02 (inactive) | 1.01 (inactive) | 0.818 (inactive)
CC(CCc1ccc(O)cc1)NCCc1ccc(O)c(O)c1 (stereo not given) [Dobutamine hydrochloride] (20 µM) | 1.01 | 0.997 | 0.99 | 0.938 | 1.12 (inactive) | 1 (inactive) | 1.02 (inactive) | 0.998 (inactive) | 1.01 (inactive) | 0.971 (inactive) | 0.973 (inactive) | 1.04 (inactive)
N[C@@H](C(=O)N[C@@H]1C(=O)N2C(C(=O)O)=C(Cl)CS[C@H]12)c1ccccc1 [Cefaclor hydrate] (20 µM) | 0.594 | 0.999 | 1.06 | 0.999 | 0.947 (inactive) | 0.846 (inactive) | 0.783 (inactive) | 0.939 (inactive) | 1.07 (inactive) | 1.23 (inactive) | 1.03 (inactive) | 0.859 (inactive)
N=C(N)NC(=O)c1nc(Cl)c(N)nc1N [Amiloride hydrochloride dihydrate] (20 µM) | 0.984 | 0.951 | 0.984 | 0.948 | 0.982 (inactive) | 0.98 (inactive) | 1.09 (inactive) | 1.03 (inactive) | 0.94 (inactive) | 0.987 (inactive) | 1.05 (inactive) | 1.08 (inactive)
CCCCN(CCCC)CCC(O)c1cc2c(Cl)cc(Cl)cc2c2cc(C(F)(F)F)ccc12 (stereo not given) [Halofantrine hydrochloride] (20 µM) | 1.1 | 1.23 | 1.03 | 1.16 | 0.895 (inactive) | 1.01 (inactive) | 0.756 (active) | 1.17 (inactive) | 0.964 (inactive) | 0.955 (inactive) | 1.01 (inactive) | 0.92 (inactive)
CC(=O)CC(c1ccccc1)c1c(O)c2ccccc2oc1=O (stereo not given) [Warfarin] (20 µM) | 1.08 | 1.21 | 0.97 | 1.12 | 1 (inactive) | 1.05 (inactive) | 0.84 (inactive) | 1.22 (inactive) | 0.989 (inactive) | 0.958 (inactive) | 0.984 (inactive) | 0.758 (inactive)
C[C@]12CC[C@@H]3c4ccc(O)cc4CC[C@H]3[C@@H]1CCC2=O [Estrone] (20 µM) | 1.03 | 1.02 | 1.03 | 1.01 | 1.07 (inactive) | 1.06 (inactive) | 0.894 (inactive) | 1.04 (inactive) | 1.02 (inactive) | 1.02 (inactive) | 1.01 (inactive) | 0.884 (inactive)
Nc1ccc(S(N)(=O)=O)cc1 [Sulfanilamide] (20 µM) | 0.877 | 1.03 | 0.987 | 1.15 | 0.919 (inactive) | 1.12 (inactive) | 1.11 (inactive) | 0.908 (inactive) | 0.951 (inactive) | 0.919 (inactive) | 1.03 (inactive) | 1.15 (inactive)
CC(=O)[C@@]12O[C@](C)(c3ccccc3)O[C@@H]1C[C@H]1[C@@H]3CCC4=CC(=O)CC[C@]4(C)[C@H]3CC[C@@]12C [Algestone acetophenide] (20 µM) | 1.03 | 1.22 | 0.998 | 1.13 | 1.03 (inactive) | 0.919 (inactive) | 1.08 (inactive) | 1.3 (inactive) | 1.01 (inactive) | 0.955 (inactive) | 1 (inactive) | 1.1 (inactive)
CCCc1ncc(C[n+]2ccccc2C)c(N)n1 [Amprolium hydrochloride] (20 µM) | 1.01 | 0.954 | 0.982 | 0.95 | 1.01 (inactive) | 1 (inactive) | 1.11 (inactive) | 0.995 (inactive) | 0.941 (inactive) | 0.936 (inactive) | 1.03 (inactive) | 1.15 (inactive)
OC[C@@H](O)[C@@H](O)CO [Erythritol] (50 µM) | 0.882 | 1.12 | 0.977 | 1.02 | 1.05 (inactive) | 1 (inactive) | 0.974 (inactive) | 1.03 (inactive) | 0.995 (inactive) | 1.05 (inactive) | 0.993 (inactive) | 0.945 (inactive)
Cc1cc(NS(=O)(=O)c2ccc(N)cc2)nc(C)n1 [Sulfisomidine] (20 µM) | 1.12 | 1.07 | 1.04 | 1.03 | 1.02 (inactive) | 1.08 (inactive) | 1.04 (inactive) | 0.985 (inactive) | 0.987 (inactive) | 0.993 (inactive) | 0.992 (inactive) | 1.08 (inactive)
CC(C)C[C@H](NC(=O)[C@@H](O)[C@H](N)Cc1ccccc1)C(=O)O [Ubenimex] (20 µM) | 1.02 | 0.971 | 0.969 | 0.332 | 0.887 (inactive) | 1.15 (inactive) | 0.148 (active) | 1.04 (inactive) | 0.95 (inactive) | 0.936 (inactive) | 0.973 (inactive) | 0.168 (active)
CCC(NC(C)C)C(O)c1ccc(O)c(O)c1 (stereo not given) [Isoetharine mesylate salt] (20 µM) | 1.13 | 1.06 | 0.99 | 0.992 | 1 (inactive) | 0.966 (inactive) | 0.977 (inactive) | 1.11 (inactive) | 0.995 (inactive) | 0.987 (inactive) | 0.994 (inactive) | 0.92 (inactive)
CC(=O)Nc1ccc(CC(=O)O)cc1 [Actarit] (20 µM) | 0.864 | 0.972 | 1.03 | 1.11 | 1.02 (inactive) | 1.03 (inactive) | 0.992 (inactive) | 1.35 (inactive) | 1 (inactive) | 0.96 (inactive) | 1.01 (inactive) | 0.944 (inactive)
COc1cc(C(=O)NC2CCCNC2)cc(OC)c1OC (stereo not given) [Troxipide] (20 µM) | 0.822 | 1.02 | 0.99 | 0.845 | 0.989 (inactive) | 1.03 (inactive) | 1.06 (inactive) | 0.965 (inactive) | 0.983 (inactive) | 0.978 (inactive) | 0.996 (inactive) | 1.02 (inactive)
CN1CCC(=C2c3ccccc3Sc3ccccc32)CC1 [Pimethixene maleate] (20 µM) | 1.13 | 0.985 | 0.967 | 1.26 | 1.02 (inactive) | 1.01 (inactive) | 0.87 (inactive) | 0.974 (inactive) | 0.991 (inactive) | 1.02 (inactive) | 0.993 (inactive) | 0.865 (inactive)
CC(CNC1CCCCC1)OC(=O)c1ccccc1 (stereo not given) [Hexylcaine hydrochloride] (20 µM) | 1 | 0.961 | 1.01 | 1.02 | 1.02 (inactive) | 1.03 (inactive) | 1.01 (inactive) | 1 (inactive) | 0.988 (inactive) | 0.994 (inactive) | 0.984 (inactive) | 1.01 (inactive)
CCCCS(=O)(=O)N[C@@H](Cc1ccc(OCCCCC2CCNCC2)cc1)C(=O)O [Tirofiban hydrochloride] (20 µM) | 0.927 | 0.983 | 1.01 | 1.11 | 0.975 (inactive) | 0.943 (inactive) | 1.03 (inactive) | 0.994 (inactive) | 1 (inactive) | 1 (inactive) | 1.01 (inactive) | 1.02 (inactive)
O=C(O)COc1nn(Cc2ccccc2)c2ccccc12 [Bendazac] (20 µM) | 1.19 | 1.05 | 1.05 | 1.02 | 0.954 (inactive) | 0.948 (inactive) | 0.986 (inactive) | 0.975 (inactive) | 1 (inactive) | 0.973 (inactive) | 1 (inactive) | 0.993 (inactive)
N=C(N)NC(=N)NCCc1ccccc1 [Phenformin hydrochloride] (20 µM) | 0.958 | 1.01 | 1.07 | 0.756 | 1 (inactive) | 1.03 (inactive) | 1.03 (inactive) | 0.964 (inactive) | 1 (inactive) | 1.07 (inactive) | 1.01 (inactive) | 1.05 (inactive)
CC(C)(C)c1ccc(C(O)CCCN2CCC(C(O)(c3ccccc3)c3ccccc3)CC2)cc1 (stereo not given) [Terfenadine] (20 µM) | 1.21 | 1 | 1.09 | 1.21 | 0.886 (inactive) | 1.06 (inactive) | 0.754 (active) | 1 (inactive) | 0.97 (inactive) | 1.05 (inactive) | 1.01 (inactive) | 0.815 (inactive)
O=C(O)CNC(=O)c1ccccc1 [Hippuric acid] (20 µM) | 1.12 | 1.02 | 1.02 | 1.05 | 1.03 (inactive) | 1.05 (inactive) | 1.08 (inactive) | 0.979 (inactive) | 0.997 (inactive) | 0.94 (inactive) | 1.01 (inactive) | 1.09 (inactive)
